An excerpt weighted towards active compounds, which were near 2.4% of everything screened.
POLH inh = blocks human DNA polymerase eta activity; Potency, µM (titrated, usually from 114 µM), actives largely listed as inhibitors; 390,000 compounds, 1.2% hits; recombinant Pol eta, fluorescent DNA replication assay; AID 588591; Q9Y253
Target sequence (Q9Y253 whole entry, looked up): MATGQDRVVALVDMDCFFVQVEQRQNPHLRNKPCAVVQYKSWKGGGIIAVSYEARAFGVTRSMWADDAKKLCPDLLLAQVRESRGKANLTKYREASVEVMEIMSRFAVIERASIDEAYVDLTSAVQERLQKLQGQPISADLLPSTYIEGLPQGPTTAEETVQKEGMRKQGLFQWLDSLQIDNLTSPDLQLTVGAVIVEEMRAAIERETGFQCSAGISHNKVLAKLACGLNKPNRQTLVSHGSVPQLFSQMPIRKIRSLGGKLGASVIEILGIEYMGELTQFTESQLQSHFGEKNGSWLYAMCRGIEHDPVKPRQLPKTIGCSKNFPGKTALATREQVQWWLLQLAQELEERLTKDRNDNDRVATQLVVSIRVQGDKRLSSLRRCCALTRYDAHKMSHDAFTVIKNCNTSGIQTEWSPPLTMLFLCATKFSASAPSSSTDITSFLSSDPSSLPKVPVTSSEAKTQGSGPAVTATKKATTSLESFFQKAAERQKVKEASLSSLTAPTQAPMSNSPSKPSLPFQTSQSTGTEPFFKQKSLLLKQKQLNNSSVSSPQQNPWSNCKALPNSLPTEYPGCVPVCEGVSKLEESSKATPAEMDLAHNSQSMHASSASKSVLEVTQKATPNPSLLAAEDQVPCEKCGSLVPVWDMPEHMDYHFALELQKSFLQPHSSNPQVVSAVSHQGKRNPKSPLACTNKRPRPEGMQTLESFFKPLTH
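Pol eta at 10 nM preincubated with compounds 15 min at room temperature; reaction started with fluorescent substrate (50 nM final) and read kinetically at 0 and 10 min.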
Pol iota inh = blocks human DNA polymerase iota activity | Q9UNA4 | Pol iota fluorescent replication assay, 10 min | Potency, µM (doses to about 115 µM), usual class: inhibitors | 390,000 compounds, 1% hits | AID 588590
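Pol iota at 10 nM preincubated 15 min with compounds at room temperature; reaction started with fluorescent substrate, 50 nM final. Fluorescence read kinetically at 0 and 10 min; buffer-only wells as negative control.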
FEN1 inhibitor = blocks human flap endonuclease 1; P39748; Recombinant FEN1 flap cleavage, fluorescence, 15 min; Potency, µM (top dose mostly 114 µM), hits mostly inhibitors; 390,000 compounds, 0.35% hits; also: nearly all actives have a fitted effect of over 65% in size
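Nuclease activity of 10 nM FEN1 was measured after 15 min of room-temperature exposure to titrated compounds, by adding 50 nM flap substrate and reading plates at 0 and 15 min.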
Pol beta inh = DNA polymerase beta (human) inhibition; P06746; Pol beta primer extension/strand displacement, fluorescence kinetic; Potency, µM (top dose mostly 114 µM), most hits filed as inhibitors; 340,000 compounds, 1.3% hits; AID 485314
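Pol beta (10 nM) and compounds were preincubated 15 min at room temperature, then 50 nM substrate (final) started primer extension/strand displacement. Reads were taken at 0 and 10 min; concentration-response data were fitted to a four-parameter Hill equation.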
Pol kappa inh = inhibitors of human DNA polymerase kappa; purified Pol kappa, fluorescent DNA synthesis assay, 10 min; Potency, µM (series often up to 107 µM), actives largely listed as inhibitors; 400,000 compounds, 0.53% hits; AID 588579
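Pol kappa 10 nM + cpd, 15 min RT; start w/ substrate 50 nM final; fluorescence kinetic read, 0 and 10 min. Neg ctrl: buffer, no enzyme.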
WRN inhibitor = blocks human WRN helicase; Q14191; WRN helicase unwinding, fluorescent forked duplex, kinetic; Potency, µM (highest dose often 114 µM), actives largely listed as inhibitors; 360,000 compounds, 0.46% hits; AID 651768; also: nearly all actives have a fitted effect of over 55% in size
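Kinetic fluorescence helicase assay: unwinding of a quenched forked DNA duplex (100 nM final) with 2 mM ATP final raises red fluorescence (525/598 nm). Compounds sat 15 min at room temperature with 20 nM WRN beforehand.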
Large screens that a line does not name were inactive; ! = not active in a repeat. Calls follow the shape of the dose curve; as a rule, active = well fitted curve in the direction sought with a large enough effect; inconclusive = small, poorly fitted or top-dose-only effect, or another doubt; inactive = no such curve, though single readings can be large; an effect the other way counts as inactive or inconclusive.

CN(C)S(=O)(=O)c1cccc(NC(=O)C2Cc3ccccc3CN2C(=O)c2ccco2)c1 (configuration not stated)	POLH inh inconclusive, Pol iota inh 35µM, Pol beta inh inconclusive
C[N+](C)(C)CCN1CCc2ccccc21	none (no result: POLH inh, Pol iota inh, FEN1 inhibitor, Pol beta inh, Pol kappa inh)
CC1=Nc2ccccc2/C1=C\c1nc(-c2ccc(C(F)(F)F)cc2)oc1O	Pol iota inh 8.9µM, WRN inhibitor inconclusive
CC1(C)Cc2c(C#N)c(NCc3ccco3)nc(-c3ccco3)c2CO1	POLH inh 14µM, Pol iota inh inconclusive, Pol beta inh inconclusive
NC(=O)c1ccsc1NC(=O)COC(=O)c1ccc(Cl)c(N)c1	POLH inh 22.4µM, Pol iota inh inconclusive (no result: Pol beta inh)
O=C(CSc1ccc(Br)c2cccc(Cl)c12)Nc1ccc(S(=O)(=O)Nc2nccs2)cc1	POLH inh 44.7µM, Pol iota inh inconclusive, Pol beta inh 50.1µM, Pol kappa inh inconclusive, WRN inhibitor 35.5µM
CCOc1ccc(S(=O)(=O)Nc2cc(NS(=O)(=O)c3ccc(OCC)cc3)cc(C(=O)O)c2)cc1	POLH inh 25.1µM, Pol iota inh inconclusive, Pol kappa inh 79.4µM (no result: Pol beta inh)
C=CCn1c(SCC(=O)NCC2CCCO2)nc2scc(-c3ccco3)c2c1=O (configuration not stated)	Pol iota inh inconclusive, Pol beta inh 7.1µM
O=c1cc(CSc2nnc(NC3CCCCC3)s2)nc2sccn12	none
CCOc1ccc(CN2C(=O)C(=O)c3cccc(C)c32)cc1OC	none (no result: WRN inhibitor)
COc1ccc(S(=O)(=O)N2Cc3ccccc3CC2C(=O)Nc2ccc3c(c2)OCO3)cc1 (configuration not stated)	none
COc1cc(OC)cc(C(=O)NCC(=O)OCC(=O)NCc2ccco2)c1	POLH inh inconclusive, Pol iota inh 79µM, Pol kappa inh inconclusive, WRN inhibitor inconclusive (no result: Pol beta inh)
Cc1cnccc1/C=C/c1ccc(N)cc1	none (no result: POLH inh, Pol beta inh, WRN inhibitor)
CS(=O)(=O)c1ccc(C(=O)OCC(=O)NCC2CCCO2)cc1[N+](=O)[O-] (configuration not stated)	none (no result: POLH inh, Pol beta inh, WRN inhibitor)
O=C1c2ccccc2C(=O)N1c1cccc(-c2csc(Nc3ccc4c(c3)OCO4)n2)c1	Pol beta inh 28µM (no result: POLH inh, Pol iota inh, FEN1 inhibitor, Pol kappa inh, WRN inhibitor)
C[C@H](CCC(=O)NCC(=O)O)C1CC[C@H]2[C@H]3C(C[C@H](O)[C@]12C)[C@@]1(C)CC[C@@H](O)C[C@H]1C[C@H]3O (some centres not stated)	none (no result: POLH inh, Pol iota inh, FEN1 inhibitor, Pol beta inh, WRN inhibitor)
C#CCNC(=O)C1=C[C@@H](c2ccc3c(c2)OCO3)C[C@@H](OCCCCO)O1	POLH inh inconclusive, Pol iota inh 50.1µM (no result: Pol beta inh)
CC1CCc2c(sc(NC(=O)c3cccn3C)c2C(N)=O)C1 (configuration not stated)	POLH inh 31.6µM, Pol iota inh inconclusive (no result: Pol beta inh)
CC1=NN(c2nc(N)nc(/C(C#N)=C/c3ccc([N+](=O)[O-])o3)n2)C(C)(C)C1	POLH inh 17.8µM, Pol iota inh inconclusive, WRN inhibitor inconclusive (no result: Pol beta inh)
O=C(Nc1ccc(Cl)c([N+](=O)[O-])c1)c1cnccn1	POLH inh 22µM, Pol iota inh inconclusive, Pol beta inh 40µM, Pol kappa inh inconclusive
Cc1ccc(-c2cn(-c3cccc(Cl)c3)c(S(=O)(=O)CC(=O)Nc3cccc(C)c3)n2)cc1	Pol iota inh 71µM (no result: WRN inhibitor)
Cc1nc2ccc(C(=O)N/N=C/c3ccccc3O)cc2[nH]1	Pol iota inh inconclusive, Pol beta inh 20µM
COc1ccc(-c2ccc3c(c2)S(=O)(=O)c2cccc(C(=O)NC[C@@H]4CCCO4)c2C3=O)cc1OC	POLH inh 28.2µM, Pol iota inh inconclusive (no result: Pol beta inh)
CCn1c(O)c(/C=C2\C=NN=C2c2ccc(C)cc2)sc1=S	Pol iota inh 89.1µM
CCn1c(=O)cc(OCC(=O)NCc2ccco2)c2ccccc21	POLH inh inconclusive, Pol iota inh inconclusive, Pol beta inh 45µM
O=C(c1cnn2c1NC(=C1CC1)C=C2C(F)F)N1CCc2ccccc21	none (no result: POLH inh, Pol beta inh, WRN inhibitor)
CCCCn1c(=O)c2c(O)cc(=O)oc2c2ccccc21	POLH inh inconclusive, Pol beta inh inconclusive
O=C(COc1ccc(S(=O)(=O)N2CCOCC2)cc1)N1CCOCC1	none (no result: Pol beta inh)
CC(=O)n1cc(N(C(=O)CCl)c2ccc(C)cc2)c2ccccc21	POLH inh 32µM
O=c1cc(-c2cccc(O)c2)oc2cc(O)ccc12	none (no result: POLH inh, Pol iota inh, FEN1 inhibitor, Pol beta inh, WRN inhibitor)
COc1cc2c(cc1OC)CN(C(=O)CN1CCN(S(=O)(=O)c3ccccc3Br)CC1)CC2	none
COc1ccc(/C=C2\C=Cc3ccccc32)cc1OC	none (no result: POLH inh, Pol beta inh, WRN inhibitor)
O=C(O)c1ccc(N2CCCCC2)cc1O	none
CN(Cc1ccccc1)c1ccc(/C=C/c2sc3ccccc3[n+]2C)cc1	FEN1 inhibitor 40µM (no result: POLH inh, Pol beta inh, WRN inhibitor)
COc1ccc(OC)c(NC(=O)C(=O)/C=C(\O)c2cc(OC)ccc2OC)c1	FEN1 inhibitor 39.8µM
CCCCCCCC/C=C\CCCCCCCCCCCC(=O)O	Pol kappa inh 10.6µM (no result: POLH inh, Pol iota inh, FEN1 inhibitor, Pol beta inh, WRN inhibitor)
COc1ccccc1OCC(=O)Nc1cc(NC(=O)COc2ccccc2OC)cc(C(=O)O)c1	none
CCCCC/C=C/C=C1/C(=O)C=C[C@@H]1C/C=C\CCCC(=O)O	Pol kappa inh 3.16µM! (no result: POLH inh, Pol iota inh, FEN1 inhibitor, Pol beta inh, WRN inhibitor)
NC(N)=NCCC[C@H](NC(=O)[C@H](Cc1ccccc1)NC(=O)[C@@H]1CCCN1C(=O)[C@H](CO)NC(=O)[C@H](Cc1ccccc1)NC(=O)CNC(=O)[C@@H]1CCCN1C(=O)[C@@H]1CCCN1C(=O)[C@@H](N)CCCN=C(N)N)C(=O)O	none (no result: POLH inh, Pol iota inh, FEN1 inhibitor, Pol beta inh, WRN inhibitor)
CCCC1=Nc2cc(C(=O)NC3CCCCC3)ccc2Sc2ccc(C)cc21	none (no result: WRN inhibitor)
COc1ccc(S(=O)(=O)N(CCO)c2ccccc2CN(C)CC=Cc2ccc(Cl)cc2)cc1	none (no result: POLH inh, Pol iota inh, FEN1 inhibitor, Pol beta inh, WRN inhibitor)
O=C1NC(c2ccccc2Cl)=N/C1=C/c1ccco1	Pol iota inh 28.2µM, Pol beta inh inconclusive, Pol kappa inh inconclusive
Cc1cccc(-c2nnn3c2nc(NCCc2ccc(S(N)(=O)=O)cc2)c2ccccc23)c1	POLH inh inconclusive, Pol iota inh inconclusive, Pol beta inh 10µM
CCn1c2ccccc2c2cc(NC(=O)CSc3nnc(-c4cccc(OC)c4)n3N)ccc21	Pol iota inh inconclusive, Pol beta inh inconclusive
N#Cc1ccsc1NC(=O)COC(=O)c1ccc(Br)o1	POLH inh inconclusive, Pol iota inh 25.1µM, FEN1 inhibitor inconclusive (no result: Pol beta inh)
Cc1cccc(CN2Cc3cccc4c3[C@H](C=CC4)CC2=O)c1	none (no result: POLH inh, Pol beta inh, WRN inhibitor)
COc1ccc(N2CC(C(=O)Nc3ccc(S(=O)(=O)Nc4nccs4)cc3)CC2=O)c(OC)c1 (configuration not stated)	POLH inh 50µM, Pol iota inh inconclusive, Pol kappa inh inconclusive (no result: Pol beta inh)
COc1ccc(/C=C/C(=O)OCc2cc(=O)n3c(n2)sc2ccccc23)cc1	Pol beta inh inconclusive
CCOc1ccccc1-c1noc(CCCC(=O)Nc2cccc(C(F)(F)F)c2)n1	none (no result: WRN inhibitor)

High-throughput results from PubChem BioAssay.
